About 13,000 (27%) of roughly 48,000 compounds showed an effect of 50% or more. Some of the results follow.
test system: Wolbachia pipientis; assay: Anti-Wolbachia Cell-Based Screen; format: functional; set-up: scale not given: in the data most compounds retested in dose-response had high values; settings: 5 µM

SMILES | Percent Effect [%]
Cc1cccc(S(=O)(=O)N2C[C@H]3C[C@H](C(=O)N(C)C)[C@@H](C2)O3)c1 | -13.43
CCc1nc(C2CCCN2C(=O)c2nccnc2N)no1 (centres undefined) | -19.66
CCN1CCn2c(C)cnc2C12CCN(C(=O)CC(C)C)CC2.O=C(O)C(F)(F)F.O=C(O)C(F)(F)F | -11.73
O=C(O)C(F)(F)F.O=C(O)[C@]12CCCN(Cc3ccsc3)C[C@H]1CN(c1ncccn1)C2 | 0.06928
CCc1nnc(CNCC2CCN(CC(O)c3ccccc3)CC2)o1 (centres undefined) | 1.305
Cc1cnccc1CN1CC[C@@](C)(O)[C@H](Oc2ccccc2)C1 | -3.171
O=C1CC2(CCN(c3nccc(-c4cc(C(=O)O)ccn4)n3)CC2)CN1 | 4.533
Cc1ccc(Br)c(S(=O)(=O)NCc2cnn(C)c2)c1 | -6.157
CN(Cc1ccc2nsnc2c1)CC1(O)CNCCOC1 (centres undefined) | -20.02
CCOCCNC(=O)c1cccc(S(=O)(=O)NC[C@@H]2C[C@H](F)CN2)c1 | -1.824
O=C(Cc1cc2c(cc1Br)OCCO2)NC1CCS(=O)(=O)C1 (centres undefined) | -27.59
CN(Cc1cccs1)C(=O)CN1C(=O)c2cc(Cl)c(Cl)cc2C1=O | 78.58
CC1=C(CCN2CC[C@@H](N3CCC(O)CC3)[C@H](O)C2)C(C)(C)CCC1 | -3.551
O=C(CO)N1CCN(S(=O)(=O)CCCF)CC1 | -8.107
CC(c1nc(C2CC2)no1)N1CCN(Cc2ccccc2)CC1 (centres undefined) | 7.857
NC(=O)CN1CCC(OCc2ccc(Cl)c(Cl)c2)CC1 | 99.68
c1cc2nc(C3CCNCC3)nn2cc1NC1CCC1 | 109.6
CC(C)(C)C(=O)N[C@H]1C[C@@H](Cc2cc(CN3CCOCC3)on2)C1(C)C | -2.41
COc1ccc(CN2CCC3(CC(Nc4ccncn4)C3)C2)c(OC)c1 (centres undefined) | 2.421
CCOC(=O)[C@]12CCCN(Cc3nccs3)C[C@H]1CN(S(C)(=O)=O)C2.O=C(O)C(F)(F)F | -4.113
Cc1ncc(CC(=O)N2CCC(N3C[C@@H](C)O[C@@H](C)C3)CC2)c(=O)[nH]1 | -13.09
COc1cc(CN2CCC3(CC(Nc4ccncn4)C3)C2)cc(OC)c1 (centres undefined) | 125.9
CC(C)=CCCC1(C)C=Cc2c(cc(C)n(CCC(=O)O)c2=O)O1 (centres undefined) | 110.1
CC(=O)N1CC[C@@]2(O)CCCC[C@H]2[C@@H]1c1ccc2c(c1)OCO2 | 121.2
CCc1ncc(C(=O)N(CCOC)Cc2nccs2)cn1 | -17.92

SMILES | Percent Effect [%]
Cc1ccc(-c2nc(CN3CCn4c(C)nnc4C3)cs2)o1 | 51.15
NS(=O)(=O)CCN1CCN(c2cc(F)ccc2F)CC1 | -4.797
COCc1n[nH]c2c1CN(C(=O)c1ccncc1)C2.O=C(O)C(F)(F)F | -2.458
COc1ccc2c(c1)CC(C1CCOCC1)N(C(=O)c1ccn(C)n1)C2 (centres undefined) | 107.8
Cc1cccn2c(NC(C)(C)C)c(C3CCN(C(=O)C4CC4)CC3)nc12 | 138
CC(C)Cc1nc(NC(=O)c2cc(-c3cccnc3)n[nH]2)n[nH]1 | 127.5
Cn1cc(CNCC2Cn3nnc(-c4ccccc4)c3CO2)cn1 (centres undefined) | -12.32
CCCn1c(C)cc(C(=O)CN2C(=O)c3ccccc3CS2(=O)=O)c1C | -1.519
COc1ncccc1C(=O)N(C)Cc1nc(-c2ccccn2)no1 | 0.08907
Cc1ccc(NC2CCN(C(=O)COCC3CC3)CC2)nn1 | 115.7
CCCNC(=O)C1CCCN(c2ccc3nncn3n2)C1 (centres undefined) | 106.8
CCc1cnc(CCNS(C)(=O)=O)s1 | 96.32
Nc1nc(CCC(=O)N2CCOC(CC3CCCCC3)C2)cs1 (centres undefined) | -4.495
Cc1c(NCCOCC(F)(F)F)cccc1C(=O)N1CCCC1 | 1.47
CC(C1CC1)N(C(=O)NCCCn1nc2ccccn2c1=O)C1CC1 (centres undefined) | -19.29
CCN(Cc1ccc2c(c1)OCO2)Cc1nc2c(cnn2C)c(=O)[nH]1 | 112.4
O=C(NCc1cnc2n1CCN(CC1CCOCC1)C2)c1ccno1.O=C(O)C(F)(F)F | -43.24
CC(Cn1cccn1)NC(=O)N1CCN(Cc2cccs2)CC1 (centres undefined) | 7.648
COCCCNC(=O)Cc1cc(-c2ccccc2)on1 | -3.078
Cc1ccc(C)c(Oc2ccc(CNC(=O)C3CNC(=O)N3)cn2)c1 (centres undefined) | -1.964
COC(=O)C1CCN(C(=O)c2cccc(NS(C)(=O)=O)c2C)CC1 | 5.787
O=C1CC(c2cccs2)Cc2[nH]c(=O)c(C(=O)NC3CCCC3)cc21 (centres undefined) | 7.726
CC(C)c1nc(CN(C)C2CCN(Cc3nc(C4CC4)no3)C2)no1 (centres undefined) | -21.22
Cc1cc(NCc2cc3n(n2)CCCN(C(=O)N(C)C)C3)ncn1 | -7.228
COCCNC(=O)NC1(c2nc(C)no2)CCCCC1 | -1.61

SMILES | Percent Effect [%]
Cn1ccnc1COc1ccc(NC(=O)C2CCCO2)cc1 (centres undefined) | -13.75
CN(CC(=O)NC1(C#N)CCCC1)C1CCCN(c2cccnn2)C1 (centres undefined) | 1.351
Cn1ccnc1C(=O)N1CCC2(CCCN2CC2CC2)CC1.O=C(O)C(F)(F)F | 5.734
Cc1ccc(CC(=O)N(CC2CN(C)CCO2)c2nccs2)cn1 (centres undefined) | 90.15
CC1CCN(c2cc(NC(=O)C3CC3)ncn2)CC1 | 10.56
Cc1cncc(C2CCCN(C(=O)c3cn(C)nc3C)C2)n1 (centres undefined) | 117.2
CCOCC(=O)NC(C#N)c1cnn(-c2ccccc2)c1 (centres undefined) | 0.4784
O=C1NCCCC[C@@H]1Nc1ccc(-c2nc(C3CC3)no2)cn1 | -3.27
Cc1cccc(N2CCC(NC(C)c3cccs3)CC2)n1 (centres undefined) | -26.34
Cc1csc(N2CCN(C(=O)CCc3ccccn3)CC2)n1 | 1.737
CCNC(=O)CCC(=O)NC1(c2cccc(Br)c2)CC1 | -12.14
CCC(CC)N(Cc1cc(=O)n(C)c(=O)n1C)C1CC1 | -2.422
CN(Cc1csc(-c2cccs2)n1)C(=O)CN1CCOC1=O | 19.54
CCC[C@@H]1CN(Cc2cnc(-c3cccs3)nc2)C[C@H]1C(=O)O | -4.575
CN(Cc1cnccn1)CC1CCOc2ccccc2C1 (centres undefined) | 5.577
Cc1cnc(CN2CCCC(c3nc4ccccc4n3C(C)C)C2)o1 (centres undefined) | -8.983
CCc1cc(N2CCCC(c3noc(CC)n3)C2)ncn1 (centres undefined) | -9.129
Cc1cncc(C(=O)N2CCO[C@H]3[C@H](Oc4ccccn4)CC[C@@H]32)c1.O=C(O)C(F)(F)F.O=C(O)C(F)(F)F | -8.484
Cc1ccc(C)c(S(=O)(=O)CCNC2CCc3ncnn3C2)c1 (centres undefined) | 114
CCCNC(=O)C(C)Oc1ccccc1 (centres undefined) | 7.787
Cc1nn(C)cc1-c1ccnc(N(C)Cc2cccs2)n1 | -35.4
Cn1cc(CNC2CCCN(Cc3noc(C4CC4)n3)C2)cn1 (centres undefined) | -8.767
Cc1nc(C(=O)N2CCCC(c3nc(C(C)C)cs3)C2)c[nH]1 (centres undefined) | 27.35
CCNC(=O)CN1CCCN(C(=O)C2CCCc3[nH]ncc32)CC1 (centres undefined) | 2.738
Cc1nc(NC(=O)NC2CC(=O)N(C)C2)nn1C (centres undefined) | 3.668

SMILES | Percent Effect [%]
COc1cc(CNC(=O)Nc2nnc(C(F)(F)F)s2)ccc1O | -18.17
Cc1nc(N2CCCC2)nc2c1CCN(Cc1ccco1)CC2.O=C(O)C(F)(F)F | -6.041
CC(C)c1nnc(CNCC2CCCN2c2cccnn2)o1 (centres undefined) | -19.57
CS(=O)(=O)N[C@@H]1COC[C@@H]2CN(Cc3ccoc3)C[C@@H]21 | 104.1
COC(=O)c1ccc(CN2CCC(c3noc(C)n3)CC2)s1 | 44.67
N#Cc1ccnc(N2CCN(C3CCOC3=O)CC2)c1 (centres undefined) | -3.021
CCN(Cc1nccs1)Cc1cc(Cl)ccc1OC | -0.3926
COCC(NC(=O)c1ccc[nH]1)c1cccc(C(F)(F)F)c1 (centres undefined) | -9.811
O=C(NCC1CC1)C1CN(C(=O)c2ccco2)CC12CCOCC2 (centres undefined) | -3.478
CCOCc1nc2c(c(NC(CC)c3cccnc3)n1)CCNCC2 (centres undefined) | 11.04
Cc1ccc(C(F)(F)F)cc1C(=O)N[C@H]1CN(CCO)C[C@@H]1C1CC1 | 7.552
Cc1nc(C2CCCN2C(=O)CCCn2cncn2)no1 (centres undefined) | 100.4
CC(C)C[C@H](N)COc1cccc(F)c1Oc1cccc(Cl)c1 | 101.2
Cc1csc2nc3n(c(=O)c12)CCN(C(=O)c1ccncc1)CC3 | 0.2415
O[C@H]1[C@H](n2cc(CN3CCCC3)nn2)c2ccccc2C12CCNCC2 | -10.15
CN(CC(=O)NCC(O)c1cccc(F)c1)C(=O)OC(C)(C)C (centres undefined) | 1.189
O=C(c1ccc2cc[nH]c2c1)N1CCC(Nc2cccnn2)CC1 | 107.6
O=C(O)C(F)(F)F.O=C(c1cnccn1)N1CC[C@@H]2CO[C@@H](CN3CCCC3)[C@@H]2C1 | -10.73
Cc1ccc(C(=O)N2CCN(CCCSCC#N)CC2)cc1F | 105.3
Cc1nc(NC(=O)c2c(-n3cnnn3)sc3c2CCCC3)sc1C | 119.6
Cl.NCCC(=O)Nc1ccc(-c2ccccc2)cc1 | 116.3
COc1ccc(CN2CC[C@@H]3CN(S(C)(=O)=O)CCO[C@@H]3C2)cc1.O=C(O)C(F)(F)F | 4.247
Cc1[nH]nc(CCC(=O)N2CCCC(OCc3cccnc3)C2)c1C (centres undefined) | 1.428
COc1ccc(OCc2cc(C(=O)N3CCC(O)CC3)n[nH]2)c(Cl)c1 | 8.523

From ChEMBL document CHEMBL3988442, “University of Dundee, Small-Polar-MMV Screening Library” (2021)
